Measured values reported in PubChem BioAssay AID624330 (Southern Research Specialized Biocontainment Screening …, 2012).
Screen size: about 340,000 compounds; about 2,100 (0.62%) were called active.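 How the source made its calls: active means first-screen hits whose inhibition reached a set limit at any dose in the follow-up dose series; inconclusive means inhibition above the set first-screen limit but never retested; inactive means the rest.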 These entries were drawn from the full list. Results with a measured potency or affinity are listed apart.

What follows are compounds tested against Rac GTPase-activating protein 1 (Homo sapiens) (UniProt Q9H0H5) (assay: blockers of MgcRacGAP-driven Rac1 GTP hydrolysis – biochemical, ADP Hunter fluorescence, primary and confirmatory, confirmation (AID 624330;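 further: fluorescence reports GDP produced by GAP-driven GTP hydrolysis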)). Details: MgcRacGAP-stimulated Rac1 GTP hydrolysis, at 30 µM, stronger effect = higher value, GST-tagged Rac1 F28L mutant substrate.
Chain of Rac GTPase-activating protein 1 (Homo sapiens) (Q9H0H5 whole entry, looked up): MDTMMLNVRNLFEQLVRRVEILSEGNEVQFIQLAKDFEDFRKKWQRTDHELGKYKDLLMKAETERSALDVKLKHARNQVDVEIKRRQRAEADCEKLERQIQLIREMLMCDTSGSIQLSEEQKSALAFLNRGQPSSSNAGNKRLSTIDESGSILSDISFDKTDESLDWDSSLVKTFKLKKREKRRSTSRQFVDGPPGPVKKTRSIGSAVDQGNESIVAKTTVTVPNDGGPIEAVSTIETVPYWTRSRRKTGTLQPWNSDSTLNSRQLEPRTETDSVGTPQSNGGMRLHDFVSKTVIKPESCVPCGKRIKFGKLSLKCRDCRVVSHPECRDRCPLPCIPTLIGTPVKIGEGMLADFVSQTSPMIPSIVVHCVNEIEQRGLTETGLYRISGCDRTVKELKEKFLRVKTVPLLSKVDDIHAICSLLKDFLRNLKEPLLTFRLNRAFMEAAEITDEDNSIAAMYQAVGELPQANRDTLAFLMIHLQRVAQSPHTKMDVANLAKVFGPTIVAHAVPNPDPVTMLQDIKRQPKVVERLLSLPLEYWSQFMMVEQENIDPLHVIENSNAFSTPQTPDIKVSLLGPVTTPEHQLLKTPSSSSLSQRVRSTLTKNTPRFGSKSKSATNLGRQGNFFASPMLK

inhibition, inactive:
Cc1[nH]c(=O)[nH]c(=O)c1S(=O)(=O)N1CCCC(C(=O)NCc2ccco2)C1 (configuration not stated) 4.98%, COc1ccc(C=NNc2nc3ccccc3s2)cc1 2.73%, COc1cc(OC)cc(C(=O)Oc2ccc(/C=N/Nc3nc4ccccc4s3)cc2OC)c1 12.4%, COc1cc(/C=N/Nc2nc3ccccc3s2)cc([N+](=O)[O-])c1O 8.67%, COc1cc(/C=N/Nc2nc3ccccc3s2)ccc1OC(=O)c1ccccc1F 4.55%, Brc1csc(/C=N/Nc2nc3ccccc3s2)c1 8.54%, Oc1ccccc1C=NNc1nc2ccccc2s1 4.1%, COc1ccc(OC)c(C(=O)COC(=O)c2ccc(C)o2)c1 13%, Cc1ccc2c(c1)C1CC(C)(O2)N(c2cccc(C(=O)NC3CCN(Cc4ccccc4)CC3)c2)C(=O)N1 (configuration not stated) 3.74%, O=C(CSc1ncnc2sc3c(c12)CCCC3)NC1CCS(=O)(=O)C1 (configuration not stated) 12.7%, CCN(CC(=O)Nc1ccc(S(=O)(=O)N2CCCC2)cc1)Cc1ccccc1 1.79%, Cc1ccc(C)c(-n2cc(CNCCc3cnccn3)c(-c3ccccc3)n2)c1 12.1%, Cc1cc(OC(C)C(=O)NCc2ccccn2)c2c(C)cc(=O)oc2c1 (configuration not stated) 0.55%, CC(=O)Nc1ccc2ccc3cccc4ccc1c2c34 6.5%, CC(=O)Nc1cccc2ccc(O)cc12 -6.95%, COc1cc(OC)cc(-c2ncc3ccccn23)c1 29.5%, Clc1ccc(-c2ncc3ccccn23)cc1 6.65%, COc1ccc(-c2ncc3ccccn23)cc1 14.9%, Fc1ccc(-c2ncc3ccccn23)cc1 -4.81%, c1ccc(-c2ncc3ccccn23)cc1 12%, Brc1ccc(-c2ncc3ccccn23)cc1 14.6%, CCN(CC)C(=O)[C@H]1CC(CC(=O)NC(C)(C)C)C(=O)N2CCc3c([nH]c4ccccc34)[C@]12C (some centres not stated) 6.38%, O=C(Nc1ccon1)Nc1ccc(Cl)cc1Cl 2.26%, Cc1ccc(-c2nc3ncccc3o2)cc1NC(=O)CC(C)C 4.77%, CC(NC(=O)NC1CCCCC1)C(c1cccs1)N1CCN(C)CC1 (configuration not stated) 1.37%, COc1ccc(CNC(=O)Cn2cc([N+](=O)[O-])nc2C)cc1 2.29%, O=C(O)CCC(=O)N1CCN(c2ncccn2)CC1 1.98%, O=C(CN1C(=O)C2CCCCC2C1=O)N1CCN(c2ncccn2)CC1 (configuration not stated) 5.06%, COc1ccc2c(C)cc(=O)sc2c1 5.61%, O=C(Nc1cccc(NC(=O)c2ccccc2)n1)c1ccccc1 8.99%, Cc1cc(NC(=O)CN2CCCCC2)no1 22.2%, CC1CCN(CC(=O)Nc2ccc(S(=O)(=O)N3CCC(C)CC3)cc2)CC1 23%, Cc1cc(NC(=O)CN2CCCC(C)C2)no1 (configuration not stated) 20.7%, Cc1cc(NC(=O)CN2CCCCCCC2)no1 18%, O=C(CN1CCCCC1)Nc1ccc(S(=O)(=O)NC2CCCCC2)cc1 5.84%, CCN1CCN(CC(=O)Nc2cc(C)on2)CC1 29.4%, COc1ccc(S(=O)(=O)N2CCOCC2)cc1C(=O)N(C)CCOc1ccc(Cl)cc1 6.35%, O=C1C2C3C=CC(O3)C2C(=O)N1Cc1ccncc1 (configuration not stated) 1.25%, CN(CC1COc2ccccc2O1)C(=O)c1ccc(Cl)c(S(=O)(=O)N2CCCCCC2)c1 (configuration not stated) 7.88%, Oc1ccc(-c2csc(Nc3ccc4c(c3)OCO4)n2)c(O)c1 10.8%, COc1ccc(-c2csc(Nc3ccc(S(=O)(=O)Nc4cc(C)on4)cc3)n2)cc1 11.9%, CC(=O)Nc1ccc(Nc2nc(-c3cc4ccccc4oc3=O)cs2)cc1 4.39%, CC(=O)Nc1ccc(-c2csc(Nc3ccc(S(N)(=O)=O)cc3)n2)cc1 -2.9%, NS(=O)(=O)c1ccc(Nc2nc(-c3ccc4ccccc4c3)cs2)cc1 -0.69%, Cc1cc(NS(=O)(=O)c2ccc(Nc3nc(-c4ccc(C)c(C)c4)cs3)cc2)no1 12.2%, COc1ccc(-c2csc(Nc3ccc(S(N)(=O)=O)cc3)n2)cc1 15.2%, Nc1ccc(Nc2nc(-c3cc4ccccc4oc3=O)cs2)cc1 47.4%, Cc1cc(=O)[nH]c(N/N=C/c2c(C)nn(-c3ccccc3)c2Cl)n1 0.59%, CN=c1scc(-c2ccc(Cl)cc2)n1C 3.57%, CC(C(=O)OCC(=O)N1CCCCC1)N1C(=O)c2ccccc2C1=O (configuration not stated) 2.6%, CC1CCN(S(=O)(=O)c2cn(CC(=O)N3CCN(C)CC3)c(=O)c3ccccc23)CC1 -14%, O=C(CSc1ccc(-c2cccc([N+](=O)[O-])c2)nn1)N1CCCCC1 9.68%, CC(C)(C)S(=O)(=O)N1C[C@H]2CC/C=C\C/C(c3ccccc3)=C\2[C@@H]1CCO 2.11%, CC(C)c1ccc(NC(=O)COC(=O)C2CCCCC2)cc1 1.49%, O=C(NC1CCN(C(=O)N2c3ccccc3Sc3ccccc32)CC1)c1ccccc1Cl 23.6%, O=C(NC1CCN(C(=O)N2c3ccccc3Sc3ccccc32)CC1)c1ccco1 1.56%, CC1C(=O)C(C)C(c2cc(Cl)ccc2O)NC1c1cc(Cl)ccc1O (configuration not stated) 6.05%, CCC[C@H]1CN(c2ccccc2)C(=O)[C@@H]1CC(=O)Nc1ccc(Br)cc1 13.1%, CCSc1nnc2n(-c3ccc(OC)cc3)c(=O)c3c4c(sc3n12)CCCC4 -3.51%, COc1ccccc1-n1c(=O)c2c3c(sc2n2c(SC)nnc12)CCC3 11.3%, COc1ccccc1-n1c(=O)c2c3c(sc2n2c(SC(C)C)nnc12)CCC3 14.9%, COC(=O)CSc1nnc2n(-c3ccc(OC)cc3)c(=O)c3c4c(sc3n12)CCCCC4 7.39%, O=C(OCC(=O)N1CCc2ccccc21)c1ccncc1 3.21%, CCC(CC)CN1CCC(CN2CCNC(=O)C2=O)CC1 0.28%, COc1cccc2cc(C(C)=O)c(=O)oc12 -3.65%, COc1ccc(NC(=O)c2cc3ccccc3oc2=O)cc1 20.1%, COc1cc(C(C)=O)ccc1OC(=O)c1cc2cccc(OC)c2oc1=O 2.6%, COc1cccc2cc(C(=O)Oc3ccccc3)c(=O)oc12 15.6%, CCOc1ccccc1OC(=O)c1cc2ccccc2oc1=O 9.21%, CC(=O)Nc1ccc(OC(=O)c2cc3cc(Br)ccc3oc2=O)cc1 10.4%, O=C(Oc1ccccc1)c1cc2ccccc2oc1=O -4.44%, COc1ccc(NC(=O)c2cc3cc(OC)ccc3oc2=O)cc1 7.32%, CCN(CC)S(=O)(=O)c1ccc(C(=O)Oc2cc(C)[nH]c(=O)c2[N+](=O)[O-])cc1 0.7%, CCc1cccc(NS(=O)(=O)c2c(C)nc3scc(C)n3c2=O)c1 1.2%, C[C@@H]1CN([C@H](C)CO)C(=O)c2cc(NC(=O)Nc3ccc(F)cc3)ccc2O[C@@H](C)CCCCO[C@H]1CN(C)Cc1ccc(C(=O)O)cc1 10.2%, COc1ccc(N2C(=NC(=O)C3CC3)SC3CS(=O)(=O)CC32)cc1Cl (configuration not stated) 8.01%, Cc1ccsc1C(=O)OCC(=O)NC1CCCCC1 -3%, O=C1CC(N2CCN(c3ccccc3)CC2)C(=O)N1c1cccc(Cl)c1 (configuration not stated) 11.1%, COc1ccc(N2CC(C(=O)NNC(=O)c3ccc(Br)cc3)CC2=O)c(OC)c1 (configuration not stated) 5.62%, O=C(Nc1nc(-c2ccc(F)cc2)cs1)c1cccc(N2C(=O)CCC2=O)c1 4.08%, Cc1ccc(SCC(=O)N2c3ccccc3Sc3ccccc32)cc1 6.99%, CCOC(=O)N1c2ccccc2Sc2ccccc21 1.37%, COc1cc2c(cc1OC)C(c1cccs1)N(C(=O)c1ccncc1)CC2 (configuration not stated) 11.6%, COc1cccc(OCC(=O)NC2CCCCCC2)c1 -1.14%, CCN1CCN(C(=O)c2cc3cc4cc(OC)ccc4nc3s2)CC1 8.34%, NNC(=O)c1cc2cc3ccccc3nc2s1 4.35%, O=[N+]([O-])c1cc([N+](=O)[O-])c(Oc2cc(Cl)ccc2Cl)cc1NC1CCCCCCC1 3.85%, CCOC(=O)C1CCN(Cc2cccc(Oc3ccc(Cl)cc3)c2)CC1 21%, COc1cccc(CN2CCC(C(=O)N3CCN(Cc4ccc5c(c4)OCO5)CC3)CC2)c1 27.8%, CCOC(=O)C1CCN(Cc2ccccc2C)CC1 2.84%, CCOC(=O)C1CCCN(Cc2ccc(-c3ccccc3)cc2)C1 (configuration not stated) -2.6%, CCOC(=O)C1CCN(Cc2cccc(OCc3ccccc3)c2)CC1 19.5%, CCOC(=O)C1CCN(Cc2ccc(OCc3ccccc3)cc2)CC1 18.4%, CCOC(=O)C1CCN(Cc2ccccc2C(F)(F)F)CC1 8.95%, COc1cccc(CN2CCC(C(=O)N3CCN(c4ccccc4F)CC3)CC2)c1 15.7%, CCSc1ccc2nnc(-c3cccc(F)c3)n2n1 6.86%, COC(CN(C)C(=O)C1CCC(CNS(=O)(=O)c2ccccc2)CC1)OC (configuration not stated) 6.07%
